A selection: hits, their analogues and other compounds. The true share with any hit is near 1.6%.
Rce1 inh – yeast Ras-converting enzyme inhibition | Q03530 | 290,000 tested, 0.27% active | calls only | yeast membranes, quenched prenylated peptide cleavage fluorescence | AID 2563;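 active = fall in fluorescence gain of 50% or more versus controls, with final raw signal at or below 3038400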;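 also: plate controls were neutral control wells for no effect and wells lacking membranes for full effect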
Target sequence (Q03530 whole entry, looked up): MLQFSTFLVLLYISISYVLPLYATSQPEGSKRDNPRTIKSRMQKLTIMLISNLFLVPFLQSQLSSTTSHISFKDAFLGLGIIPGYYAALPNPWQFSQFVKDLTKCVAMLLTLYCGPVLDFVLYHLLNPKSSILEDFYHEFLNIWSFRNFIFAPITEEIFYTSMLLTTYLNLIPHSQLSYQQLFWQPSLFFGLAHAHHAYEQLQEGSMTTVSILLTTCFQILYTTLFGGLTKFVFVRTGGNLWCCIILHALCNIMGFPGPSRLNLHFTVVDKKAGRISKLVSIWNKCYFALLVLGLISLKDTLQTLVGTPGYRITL
V-ATPase pH – yeast V-ATPase proton transport regulation by pHLuorin; response, % at 10 µM; S. cerevisiae, pHLuorin cytosolic pH fluorescence; AID 504577; 350,000 tested, 0.37% active; in the data active = response mostly above about 7.3%, no sharp cut-off; inactive = mostly below about 5.4%; also: actives read high
NLRP3 yeast inh – blocks the NALP3 inflammasome reconstituted in yeast; Yeast reconstituted NLRP3/ASC/caspase-1, beta-gal luminescence, 24 h; 330,000 tested, 0.39% active; inhibition, % at 10 µM;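 active = inhibition of 50% or more; inactive = inhibition below 50%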;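 also: plate controls were induced DMSO wells for no effect and uninduced yeast grown without galactose for full effect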
PERK inhibitor – human PERK inhibition, primary cell-based screen; CHO PERK-DD fusion, SEAP luminescence translation reporter; Q9NZJ5; AID 1416; inhibition, % at 5.6 µM; 220,000 tested, 0.17% active;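 active = inhibition above the mean inhibition of all tested compounds plus 3 SD, set separately per screening campaign, cut at about 2.9% in these data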;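 also: PERK kinase domain activated by AP20187 dimerizer at 100 nM; 0% = DMSO with dimerizer and 100% = rapamycin at 8.4 µM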
NALP1 yeast inh – inhibitors of NALP1 inflammasome in yeast | S. cerevisiae NALP1/ASC/caspase-1 growth, X-gal OD620, 72 h | 280,000 tested, 0.61% active | inhibition, % at 10 µM | AID 2071; in the data active = inhibition mostly above about 24%, no sharp cut-off; inactive = mostly below about 32%
CR mimetic SO – caloric restriction mimetics inhibiting age-related superoxide in yeast; S. cerevisiae aged cells, superoxide DHE fluorescence; hits give low values; 330,000 tested, 0.18% active; superoxide response (% of plate mean), % at 10 µM;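 active = superoxide response under a set limit, about three screen SD below normal, cut at about 65% in these data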;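 also: yeast aged for seven days with compound at 30 °C before DHE staining; 100% = average MFI of all compound-treated wells on the plate with controls excluded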
Starred values were filed as active, the others as inactive; i = inactive; x = no result given; + = active, no number.

SMILES	Rce1 inh	V-ATPase pH	NLRP3 yeast inh	PERK inhibitor	NALP1 yeast inh	CR mimetic SO
COc1ccccc1-c1noc(CSc2nc(N)cc(=O)[nH]2)n1	i	-7.3	-0.9	0.8	32.7*	103.4
CCN(CC)C(=O)C1=C(C)N(Cc2ccc(OC)cc2)C(=O)C(CC(=O)NCCN2CCOCC2)C1 (stereo unspecified)	x	-1.4	x	x	x	x
C=CCNCCCOc1ccc(Cl)cc1Br	i	-2.3	9.0	-0.6	46.4*	109.7
Cc1ccc(S(=O)(=O)N2C[C@@H]3[C@H]4CC[C@H](C4)[C@@H]3[C@@H](C)[C@H]2c2ccco2)cc1	x	0.8	x	x	x	99.1
Cc1ccc(C(=O)CCC(=O)N2CCN(C/C=C/c3ccccc3)CC2)cc1	x	-2.6	x	x	x	x
CC(C)NC(=O)/C(C#N)=C/c1cccc(NC(=O)c2ccccc2Cl)c1	i	2.7	20.8	-0.5	49.9	85.5
COc1ccc(C(=O)Nn2c(SCC(=O)NCc3ccccc3)nc3ccccc3c2=O)cc1	i	-2.2	0.6	-0.3	38.5*	111.5
Cc1ccc(S(=O)(=O)N2CCOCC2)cc1NC(=O)CN(C)CC(=O)Nc1cccc(F)c1	x	1.1	x	x	x	x
CCCn1c(COc2ccc(C(=O)O)cc2)nc2ccccc21	i	3.3	27.0	x	42.9*	99.5
O=C(O)c1ccc(/C=N/NC(=O)C(O)(c2ccccc2)c2ccccc2)cc1	i	2.8	10.6	x	x	100.4
OCCNCCCOc1ccc(Cl)cc1Br	i	-0.8	25.0	0.7	1.9	119.4
Cc1ccc2cc(/C=N/Nc3nc4ccccc4[nH]3)c(Cl)nc2c1	i	-0.6	x	3.4*	20.5	x
O=C(O)c1ccc(N/N=C/c2cn(Cc3ccccc3F)c3ccccc23)cc1	+	-2.5	16.2	-0.1	10.1	93.9
Cn1c(-c2ccccc2)cc(=NNS(C)(=O)=O)c2cc(S(=O)(=O)O)ccc21	x	-0.7	x	x	x	x
O=C(/C=C/c1cccc([N+](=O)[O-])c1)c1ccc2c(c1)OCCO2	i	-0.1	13.6	0.8	40.3*	101.8
C[C@@H]1CN([C@@H](C)CO)S(=O)(=O)c2ccc(Br)cc2O[C@H]1CN(C)C(=O)C1CCOCC1	x	0.2	x	x	x	x
Cc1ccc(S(=O)(=O)N2C[C@H]3[C@H]4C(=O)N(c5ccccc5)C(=O)[C@H]4C[C@H](OC(=O)Nc4cccs4)[C@@]3(O)C2)cc1	x	4.1	x	x	x	x
CCCCNc1c(-c2ccc(SC(C)CC)c(OC)c2)nc2ccc(Cl)cn12 (stereo unspecified)	x	6.6	23.0	x	x	81.4
Cc1cc(C)nc(SCc2ccc(C(=O)O)o2)n1	i	-1.8	14.2	3.1*	6.1	97.6
O=C1CC(N2CCC(Cc3ccccc3)CC2)C(=O)N1CCc1ccccc1 (stereo unspecified)	i	10.0*	15.1	-1.8	13.7	97.5
Cc1cc(N=Nc2c(O)c3ccccc3[nH]c2=O)ccc1N=Nc1ccc(C(=O)N(C)C)cc1	i	-2.1	6.1	1.4	11.3	x
CCCNS(=O)(=O)c1ccc(CCC(=O)NCCc2ccc(OC)c(OC)c2)cc1	i	-3.9	12.5	1.3	-9.3	97.3
O=c1sc(Nc2ccccc2)nc2ccsc12	i	-4.5	49.2	0.5	69.6*	86.7
CCOC(=O)c1ccc(NC(=O)N2CCCCCC2)cc1	i	0.4	27.5	x	43.3*	77.3
CSC[C@H](NC(=O)COc1cc2c(c3oc(=O)cc(C)c13)CCC(C)(C)O2)C(=O)O	+	0.5	8.8	x	-3.1	108.1
SMILES	Rce1 inh	V-ATPase pH	NLRP3 yeast inh	PERK inhibitor	NALP1 yeast inh	CR mimetic SO
C[C@H](CO)N1C[C@H](C)[C@@H](CN(C)C(=O)c2ccccc2)OCc2cnnn2CCCC1=O	x	-1.1	x	x	x	x
Cc1ccc(-c2nnn(CC(=O)Nc3nnc(C(C)C)s3)n2)cc1	i	1.1	14.8	0.4	37.3*	106.4
CC(=Nc1ccc(C)cc1)c1sc2ccccc2c1O	i	4.5	30.5	0.8	25.6	100.4
O=C(CN1CCSC1=NCc1ccccc1)c1ccc(Cl)c(Cl)c1	i	3.5	31.6	0.5	46.1*	93.2
CC(C)[C@H](NC(=O)c1ccco1)C(=O)Nc1ccc(N2CCCCCC2)cc1	x	-4.2	x	x	x	x
c1ccc(NN=C(c2ccccc2)c2cccs2)cc1	x	0.7	x	x	x	x
CC1CCCCN1C(=O)C1CCN(S(=O)(=O)c2ccc(-n3cnnn3)cc2)CC1 (stereo unspecified)	i	0.1	12.7	x	3.0	99.2
CCCN(C)C[C@@H]1Oc2ncc(Br)cc2C(=O)N([C@@H](C)CO)C[C@H]1C	x	0.4	x	x	x	x
CN(C)C(=O)N1CCC(C(=O)N2CCCC(C(=O)c3ccc(C(C)(C)C)cc3)C2)CC1 (stereo unspecified)	i	-6.5	19.7	1.8	1.2	63.2*
CC(C)=C1C2CCC1C1C(=O)N(NC(=O)COc3ccc(Cl)c(C)c3)C(=O)C21 (stereo unspecified)	i	-2.8	14.5	-1.5	41.0*	115.8
COc1ccccc1N(C)S(=O)(=O)c1ccc(C(=O)OCC(=O)N(C(C)C)C(C)C)cc1	i	-7.7	6.9	0.7	25.8*	96.2
COC(=O)CN(c1ccccc1C)S(C)(=O)=O	i	-4.0	8.9	2.3	31.3*	93.8
NC(=O)/C=C/C(=O)Nc1ccc(Cl)cc1	i	-0.1	13.9	-0.9	79.1*	102.4
Cc1ccc(/C(N)=N/OC(=O)Cc2cccs2)cc1	i	-2.3	11.6	2.5	7.5	107.4
CSCCC1C(C#N)=C(N)Oc2n[nH]c(-c3cccs3)c21 (stereo unspecified)	i	0.5	13.2	3.1*	-0.6	105.6
CCn1c(=S)[nH]c2c(c1=O)C(C)(C)Cc1ccccc1-2	i	13.0*	x	1.4	-4.2	x
CCOc1ccccc1Nc1nnc(C)c(=O)[nH]1	i	14.8*	9.7	-0.2	-20.8	99.4
COc1ccc(CCNC(=O)CN(c2ccccc2OC)S(C)(=O)=O)cc1	i	1.0	2.4	0.8	30.5*	97.1
O=C(NN1C(=O)c2cc(Br)ccc2NC1c1cc(Br)cc(Br)c1O)c1ccncc1 (stereo unspecified)	i	-0.5	40.6	0.2	57.3*	81.5
CC1CCN(C(=O)C2CCN(S(=O)(=O)c3ccc(-n4cnnn4)cc3)CC2)CC1	+	3.2	9.6	x	-6.9	105.3
CC(C)COC(=O)N(C)C[C@H]1OCc2cnnn2CCCC(=O)N([C@@H](C)CO)C[C@H]1C	x	0.9	x	x	x	x
O=C(O)c1ccccc1NS(=O)(=O)c1cccc(C(F)(F)F)c1	i	17.9*	5.5	2.6	15.4	112.5
